For some of these results: Results with a measured potency or affinity are listed apart.

Common to all, as to design: scale not given: direction of the effect not stated beside the values
Experiment [1] concerns the target Protein translocase subunit SecA (Escherichia coli (strain K12)) (UniProt P10408). In words: Assay to Identify E. coli SecA ATPase Inhibitors. To be noted: 30 µM. The class given is functional.
In experiment [2] the target is T1, Ubiquitin-activating enzyme e1, putative (Leishmania donovani (strain BPK282A1)) (UniProt E9BSI1).
T1 sequence (whole entry): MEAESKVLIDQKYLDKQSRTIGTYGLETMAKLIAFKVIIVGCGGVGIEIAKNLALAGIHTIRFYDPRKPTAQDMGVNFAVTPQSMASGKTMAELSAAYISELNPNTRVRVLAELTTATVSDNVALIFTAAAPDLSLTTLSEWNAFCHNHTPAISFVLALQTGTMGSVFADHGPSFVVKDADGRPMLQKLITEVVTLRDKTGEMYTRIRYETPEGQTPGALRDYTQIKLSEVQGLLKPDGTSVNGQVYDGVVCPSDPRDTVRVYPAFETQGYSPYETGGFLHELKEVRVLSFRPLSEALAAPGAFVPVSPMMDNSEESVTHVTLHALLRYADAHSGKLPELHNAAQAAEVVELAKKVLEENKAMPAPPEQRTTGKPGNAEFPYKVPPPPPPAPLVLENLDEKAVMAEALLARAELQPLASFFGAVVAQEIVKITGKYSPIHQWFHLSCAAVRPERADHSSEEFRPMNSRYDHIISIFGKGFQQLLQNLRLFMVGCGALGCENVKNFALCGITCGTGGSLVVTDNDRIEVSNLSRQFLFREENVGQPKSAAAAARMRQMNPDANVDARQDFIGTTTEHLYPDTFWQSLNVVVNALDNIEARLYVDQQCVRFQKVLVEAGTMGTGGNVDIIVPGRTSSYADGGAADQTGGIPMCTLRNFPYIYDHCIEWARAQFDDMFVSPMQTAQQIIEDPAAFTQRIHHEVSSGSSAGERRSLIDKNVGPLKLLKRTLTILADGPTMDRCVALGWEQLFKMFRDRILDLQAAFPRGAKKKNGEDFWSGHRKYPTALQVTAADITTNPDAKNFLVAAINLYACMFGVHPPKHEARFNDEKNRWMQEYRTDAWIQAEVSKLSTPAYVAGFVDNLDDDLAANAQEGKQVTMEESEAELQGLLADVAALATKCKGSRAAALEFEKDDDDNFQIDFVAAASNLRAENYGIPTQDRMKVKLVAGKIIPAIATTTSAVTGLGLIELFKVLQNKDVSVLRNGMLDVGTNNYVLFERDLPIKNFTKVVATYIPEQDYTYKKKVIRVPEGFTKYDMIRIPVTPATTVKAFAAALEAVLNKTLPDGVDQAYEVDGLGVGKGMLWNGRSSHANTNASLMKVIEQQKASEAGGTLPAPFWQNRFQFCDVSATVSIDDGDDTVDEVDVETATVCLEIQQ
Kind of experiment: Leishmania donovani Ubiquitin Activating Enzyme (LdE1). It is filed as functional. The note with it: 30 µM.

In experiment [3] the target is AMP-activated protein kinase, AMPK (Homo sapiens) (UniProt P54646+O43741+P54619+Q9UGJ0+Q9Y478+Q13131+Q9UGI9). In words: AMP-dependent Kinase enzyme assay. An in vitro enzyme assay that detects ADP turnover that is directly proportional to AMPK activity. This uses naive AMPK that is activated during the assay with MK-8722. The class given is functional. The note with it: 30 µM.

The target of experiment [4] is Sialic acid-binding Ig-like lectin 9 (Homo sapiens) (UniProt Q9Y336). In words: Hs-Siglec9 ALPHAscreen SOP 20170721. The note with it: 10 µM. (In Alpha technology, singlet oxygen from a donor bead excites a nearby acceptor bead.)
The subject of a further experiment is Trypanosoma cruzi. Kind of experiment: Trypanosoma cruzi phosphomannomutase and mannose-1-phosphate guanylyltransferase assay. The class given is functional. The note with it: 10 µM.
The target of experiment [5] is T2, Arginase-2, mitochondrial (Homo sapiens) (UniProt P78540).
T2 sequence (whole entry): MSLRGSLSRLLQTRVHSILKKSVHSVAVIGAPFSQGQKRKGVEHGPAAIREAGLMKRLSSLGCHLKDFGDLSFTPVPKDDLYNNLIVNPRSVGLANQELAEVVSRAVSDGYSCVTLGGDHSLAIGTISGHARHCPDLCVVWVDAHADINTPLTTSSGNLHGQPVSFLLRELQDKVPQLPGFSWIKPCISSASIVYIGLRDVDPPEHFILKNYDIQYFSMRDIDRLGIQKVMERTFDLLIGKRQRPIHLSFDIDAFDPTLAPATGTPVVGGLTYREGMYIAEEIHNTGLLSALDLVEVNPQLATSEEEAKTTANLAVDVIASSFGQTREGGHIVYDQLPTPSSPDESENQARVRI
Kind of experiment: in vitro enzyme assay to detect the production of urea directly proportional to the activity of Arginase II. Further: in the data most compounds retested in dose-response had high values. It is filed as functional. To be noted: 33.3 µM.

Experiment [6] addresses T3, Proteasome subunit beta (Trypanosoma cruzi) (UniProt O96673).
T3 sequence (whole entry): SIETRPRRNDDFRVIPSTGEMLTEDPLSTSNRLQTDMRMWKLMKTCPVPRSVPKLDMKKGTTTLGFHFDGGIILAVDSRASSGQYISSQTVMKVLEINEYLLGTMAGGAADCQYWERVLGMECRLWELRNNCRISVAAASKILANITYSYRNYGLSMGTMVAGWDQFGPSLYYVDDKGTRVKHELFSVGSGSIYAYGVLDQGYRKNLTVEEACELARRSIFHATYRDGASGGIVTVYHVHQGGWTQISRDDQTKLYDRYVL
Kind of experiment: Trypanosoma cruzi proteasome chymotrypsin-like activity (TcProtChymo) assay. Further: in the data most compounds retested in dose-response had high values. The class given is functional. The note with it: 9.37 µM.

The species entered for another experiment is Homo sapiens. Kind of experiment: To identify inhibition of the IFN signalling (Jak-Stat) pathway via expression of an eGFP reporter gene under the control of an IFN-stimulated response element (ISRE) containing MxA promoter. The class given is functional. To be noted: 30 µM. (In general: Reporter assays use an easily measured gene product as a stand-in for the process of interest.)

The target of experiment [7] is T4, Tyrosyl-tRNA synthetase, putative (Trypanosoma cruzi (strain CL Brener)) (UniProt Q4DSP6).
T4 sequence (whole entry): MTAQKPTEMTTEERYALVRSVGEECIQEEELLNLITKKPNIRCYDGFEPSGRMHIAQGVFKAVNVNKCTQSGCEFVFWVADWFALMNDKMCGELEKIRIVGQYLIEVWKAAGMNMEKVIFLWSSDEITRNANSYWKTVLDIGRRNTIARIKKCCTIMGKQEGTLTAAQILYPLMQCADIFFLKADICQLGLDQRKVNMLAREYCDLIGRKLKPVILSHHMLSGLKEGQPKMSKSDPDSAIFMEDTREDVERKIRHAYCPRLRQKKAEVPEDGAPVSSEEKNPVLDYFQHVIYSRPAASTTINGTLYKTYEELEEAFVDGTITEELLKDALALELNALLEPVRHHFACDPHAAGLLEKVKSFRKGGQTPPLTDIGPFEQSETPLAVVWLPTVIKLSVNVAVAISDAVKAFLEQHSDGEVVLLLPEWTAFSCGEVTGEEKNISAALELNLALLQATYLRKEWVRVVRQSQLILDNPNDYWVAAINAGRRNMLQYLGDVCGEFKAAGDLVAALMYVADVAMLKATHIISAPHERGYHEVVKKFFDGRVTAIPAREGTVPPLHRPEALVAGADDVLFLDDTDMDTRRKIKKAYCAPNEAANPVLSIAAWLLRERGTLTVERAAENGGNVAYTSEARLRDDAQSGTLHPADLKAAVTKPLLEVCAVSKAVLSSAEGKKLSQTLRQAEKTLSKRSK
Kind of experiment: Trypanosoma cruzi tyrosyl tRNA synthetase (TcYRS) _High Tyrosine SOP. Further: in the data most compounds retested in dose-response had high values. To be noted: 30 µM. The class given is functional.

The target in experiment [8] is T4, Tyrosyl-tRNA synthetase, putative (Trypanosoma cruzi (strain CL Brener)). In words: Trypanosoma cruzi tyrosyl tRNA synthetase (TcYRS) SOP. It is filed as functional. To be noted: 30 µM.
For experiment [9], the target named is Chromo domain-containing protein 1 (Saccharomyces cerevisiae (strain ATCC 204508 / S288c) (Baker's yeast)) (UniProt P32657). In words: ScCHD-1 Enzyme Inhibition Assay. Further: in the data most compounds retested in dose-response had high values. The note with it: 30 µM. It is filed as functional.
Chromo domain-containing protein 1 (Saccharomyces cerevisiae (strain ATCC 204508 / S288c) (Baker's yeast)), sequence (P32657 whole entry, the tested form may be a part): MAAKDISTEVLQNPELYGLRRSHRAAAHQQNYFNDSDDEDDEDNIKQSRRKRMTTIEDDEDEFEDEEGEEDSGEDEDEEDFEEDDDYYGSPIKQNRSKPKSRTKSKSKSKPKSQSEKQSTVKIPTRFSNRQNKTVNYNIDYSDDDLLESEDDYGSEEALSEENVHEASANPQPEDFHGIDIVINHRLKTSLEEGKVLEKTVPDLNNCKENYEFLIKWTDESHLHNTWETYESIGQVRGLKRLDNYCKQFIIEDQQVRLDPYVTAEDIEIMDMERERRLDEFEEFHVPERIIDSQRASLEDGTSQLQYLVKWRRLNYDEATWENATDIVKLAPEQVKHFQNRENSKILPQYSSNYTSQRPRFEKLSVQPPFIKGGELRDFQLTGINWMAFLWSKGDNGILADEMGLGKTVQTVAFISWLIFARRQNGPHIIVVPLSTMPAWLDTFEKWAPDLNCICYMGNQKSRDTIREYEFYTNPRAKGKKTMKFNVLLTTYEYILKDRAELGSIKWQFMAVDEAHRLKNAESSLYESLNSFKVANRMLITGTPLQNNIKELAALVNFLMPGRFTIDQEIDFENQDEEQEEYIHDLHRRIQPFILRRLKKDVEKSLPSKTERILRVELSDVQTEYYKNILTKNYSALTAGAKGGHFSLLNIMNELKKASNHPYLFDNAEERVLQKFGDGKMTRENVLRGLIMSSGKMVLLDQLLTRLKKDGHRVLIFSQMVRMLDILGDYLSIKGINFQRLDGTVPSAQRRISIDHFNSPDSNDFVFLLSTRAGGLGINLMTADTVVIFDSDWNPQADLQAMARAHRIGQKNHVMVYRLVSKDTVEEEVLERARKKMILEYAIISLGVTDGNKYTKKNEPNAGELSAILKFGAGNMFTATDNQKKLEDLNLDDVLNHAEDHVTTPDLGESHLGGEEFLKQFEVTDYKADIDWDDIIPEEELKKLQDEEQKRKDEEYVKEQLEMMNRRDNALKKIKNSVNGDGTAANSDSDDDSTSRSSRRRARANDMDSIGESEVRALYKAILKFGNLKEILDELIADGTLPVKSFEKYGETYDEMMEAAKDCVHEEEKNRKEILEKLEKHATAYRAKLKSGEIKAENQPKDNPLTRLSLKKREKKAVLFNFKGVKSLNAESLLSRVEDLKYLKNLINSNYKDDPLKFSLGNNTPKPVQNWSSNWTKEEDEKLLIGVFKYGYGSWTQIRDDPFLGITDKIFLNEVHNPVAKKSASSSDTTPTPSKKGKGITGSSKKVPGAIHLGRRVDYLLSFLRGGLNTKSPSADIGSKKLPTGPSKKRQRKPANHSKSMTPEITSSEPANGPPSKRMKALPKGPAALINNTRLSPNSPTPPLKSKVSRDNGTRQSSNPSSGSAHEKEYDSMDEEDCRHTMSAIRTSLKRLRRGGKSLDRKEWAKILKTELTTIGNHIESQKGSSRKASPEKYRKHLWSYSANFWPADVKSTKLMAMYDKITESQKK

Protein translocase subunit SecA (Escherichia coli (strain K12)), sequence (P10408 whole entry): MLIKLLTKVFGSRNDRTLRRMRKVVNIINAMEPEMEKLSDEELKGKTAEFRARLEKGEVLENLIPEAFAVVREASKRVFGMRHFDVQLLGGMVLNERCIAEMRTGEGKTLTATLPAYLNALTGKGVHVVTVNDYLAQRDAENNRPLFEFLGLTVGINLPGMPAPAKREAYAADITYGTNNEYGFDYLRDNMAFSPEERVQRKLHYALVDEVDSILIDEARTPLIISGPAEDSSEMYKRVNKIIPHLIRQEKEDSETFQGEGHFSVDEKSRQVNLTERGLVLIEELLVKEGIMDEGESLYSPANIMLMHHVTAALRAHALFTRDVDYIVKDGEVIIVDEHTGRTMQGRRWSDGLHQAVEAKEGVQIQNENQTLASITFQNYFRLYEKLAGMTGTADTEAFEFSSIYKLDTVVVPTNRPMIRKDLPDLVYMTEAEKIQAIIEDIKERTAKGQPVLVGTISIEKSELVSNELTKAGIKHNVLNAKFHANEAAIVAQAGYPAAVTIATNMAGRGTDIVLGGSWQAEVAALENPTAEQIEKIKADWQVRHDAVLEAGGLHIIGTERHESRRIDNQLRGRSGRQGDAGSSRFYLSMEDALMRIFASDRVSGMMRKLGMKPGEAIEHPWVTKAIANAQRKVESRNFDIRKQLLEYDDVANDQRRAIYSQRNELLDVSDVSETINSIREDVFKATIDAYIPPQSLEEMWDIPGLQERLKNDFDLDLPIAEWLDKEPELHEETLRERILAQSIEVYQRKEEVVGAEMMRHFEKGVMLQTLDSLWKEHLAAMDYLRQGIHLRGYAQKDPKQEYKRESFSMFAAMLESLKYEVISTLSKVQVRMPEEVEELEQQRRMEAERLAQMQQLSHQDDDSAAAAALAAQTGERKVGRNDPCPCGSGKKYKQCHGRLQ
Sialic acid-binding Ig-like lectin 9 (Homo sapiens), sequence (Q9Y336 whole entry): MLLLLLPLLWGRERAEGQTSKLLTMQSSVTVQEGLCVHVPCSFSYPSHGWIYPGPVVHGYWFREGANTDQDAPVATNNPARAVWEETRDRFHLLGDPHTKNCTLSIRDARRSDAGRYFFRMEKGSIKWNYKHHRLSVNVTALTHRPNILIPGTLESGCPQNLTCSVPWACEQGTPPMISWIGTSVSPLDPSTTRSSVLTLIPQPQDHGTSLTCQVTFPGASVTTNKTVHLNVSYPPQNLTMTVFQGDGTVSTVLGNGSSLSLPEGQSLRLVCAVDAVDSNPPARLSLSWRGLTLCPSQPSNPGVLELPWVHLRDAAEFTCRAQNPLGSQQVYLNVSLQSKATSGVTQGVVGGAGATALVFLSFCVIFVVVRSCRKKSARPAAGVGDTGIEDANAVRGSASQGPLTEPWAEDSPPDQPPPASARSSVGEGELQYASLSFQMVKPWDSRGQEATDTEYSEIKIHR

For `Cc1noc(C)c1CCC(=O)N1CCN(CCn2cccn2)CC1`, the Percent Effect in experiment [1] is -5.39%; in experiment [2], 21.9%; in experiment [3] it was -6.91%; in experiment [4] it was 19.6%; in the experiment with Trypanosoma cruzi it was 7.64%; in [5], 8.18%. In addition, the Percent Effect is 8.52% in [6]; 3.96% in the experiment listed under Homo sapiens; 3.23% in experiment [7]; 17.5% in [8]; -5.67% in [9].

As to `Cc1ccc(NC(=O)N(C)Cc2cnn(C)c2)cc1OCC(F)F`, the Percent Effect in experiment [1] was -9.52%; in [2] it was 2.7%; in [3], -18.9%; in experiment [4], 28%; in the experiment with Trypanosoma cruzi it was 12.4%; in experiment [5] it was -11.2%. In addition, the Percent Effect in [6] is 6.67%; in the experiment filed under Homo sapiens, 11.9%; in experiment [7], 3.45%; in [8] it was 23.5%; in experiment [9] it was -16.1%.

On to `O=C(NCCN1CCC(c2cccs2)CC1)c1ccccc1C(F)(F)F`, for which the Percent Effect in [1] is -3.22%; in [2], 8.22%; in experiment [3], 0.699%; in experiment [4], 8.89%; in the experiment with Trypanosoma cruzi, 5.09%; in experiment [5], 17.7%. Further, the Percent Effect is 17.2% in experiment [6]; 3.57% in the experiment listed under Homo sapiens; 5.38% in experiment [7]; 12.5% in [8]; -4.65% in [9].

Turning to `CNS(=O)(=O)c1cccc(C(C)NCc2ccccc2)c1` (stereo not drawn), the Percent Effect in experiment [1] is -0.281%; in experiment [2], -2.7%; in experiment [3], 1.68%; in [4], -2.19%; in the experiment on Trypanosoma cruzi it was -5.08%; in experiment [5], 1.67%. Besides, the Percent Effect in experiment [6] was 3.63%; in the experiment filed under Homo sapiens, -5.59%; in [7] it was 2.97%; in experiment [8], 1.22%; in [9] it was -1.16%.

With `CCCn1nc2c(cc1=O)CN(Cc1cc(C)on1)CC2`, the Percent Effect in [1] is -5.31%; in experiment [2] it was -2.7%; in experiment [3], -46.3%; in experiment [4] it was 0.285%; with Trypanosoma cruzi, -1.76%; in experiment [5] it was 7.08%. For the same compound, the Percent Effect is 17.8% in experiment [6]; 9.88% in the experiment filed under Homo sapiens; 6.93% in [7]; 6.1% in experiment [8]; -7.36% in experiment [9].

As to `NC(=O)NCC1CCCCN1C(=O)c1cccc(C(F)(F)F)c1` (stereo not drawn), the Percent Effect was -6.54% in experiment [1]; 21.1% in experiment [2]; -2.74% in experiment [3]; 13.3% in experiment [4]; 4.95% with Trypanosoma cruzi; -6.47% in experiment [5]. For the same compound, the Percent Effect was 2.79% in experiment [6]; -1.19% in the experiment filed under Homo sapiens; 5.42% in [7]; 16.1% in experiment [8]; -9.06% in [9].

Consider `Cc1csc([C@@H]2C[C@@H]3CCN(C(=O)c4ccnnc4)C[C@H]3O2)n1`, for which the Percent Effect was 0.296% in experiment [1]; 2.6% in experiment [2]; 5.97% in experiment [3]; 6.2% in [4]; -0.296% in the experiment on Trypanosoma cruzi; -0.645% in experiment [5]. In addition, the Percent Effect in experiment [6] was -0.174%; in the experiment listed under Homo sapiens, 12.4%; in experiment [7], 6.35%; in experiment [8] it was 8.97%; in experiment [9], -1.14%.

As to `COc1ccccc1C(=O)N(C)Cc1ncc(C)c(OC)c1C`, the Percent Effect in experiment [1] is -0.917%; in experiment [2], -2.6%; in [3], 2.31%; in experiment [4] it was 10.5%; in the experiment with Trypanosoma cruzi, -1.86%; in experiment [5], 0.21%. The Percent Effect in experiment [6] is 3.8%; in the experiment filed under Homo sapiens, 5.2%; in [7] it was -0.952%; in [8] it was -2.35%; in [9], -15.8%.
